# LmPK inhibitor: inhibitors of Leishmania mexicana pyruvate kinase | Potency, µM (top dose mostly 57.5 µM), without a hit: at the top dose activity change, negative = inhibition, usual class: inhibitors | purified LmPK, Kinase-Glo ATP luminescence, 1 h | actives 0.37% (n = 290,000); note: potency is the fitted concentration of half-maximal effect; % is set by controls: 0 for no effect and ±100 for the full control effect
# Target sequence (Q27686 whole entry, looked up): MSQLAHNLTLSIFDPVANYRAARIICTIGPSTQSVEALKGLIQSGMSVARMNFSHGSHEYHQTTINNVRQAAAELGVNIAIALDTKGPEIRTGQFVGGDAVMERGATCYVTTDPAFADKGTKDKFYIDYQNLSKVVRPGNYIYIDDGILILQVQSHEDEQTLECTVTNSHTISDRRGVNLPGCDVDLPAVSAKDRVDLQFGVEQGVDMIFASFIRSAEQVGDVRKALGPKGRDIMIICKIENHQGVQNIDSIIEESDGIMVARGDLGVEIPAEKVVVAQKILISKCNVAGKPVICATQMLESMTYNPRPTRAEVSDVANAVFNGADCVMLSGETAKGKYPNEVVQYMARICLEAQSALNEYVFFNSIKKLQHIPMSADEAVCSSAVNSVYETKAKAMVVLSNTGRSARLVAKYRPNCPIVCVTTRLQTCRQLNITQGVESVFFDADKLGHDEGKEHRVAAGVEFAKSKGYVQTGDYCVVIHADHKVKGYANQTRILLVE
#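 Purified LmPK (0.1 nM) with 0.5 mM PEP and 0.1 mM ADP in imidazole buffer pH 7.2 with MgCl2/KCl, 1 h at room temperature. ATP formed was read by luciferase luminescence and normalized to no-enzyme and uninhibited controls.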
# Shiga inhibitor: inhibitors of Shiga toxin in Vero cells; Vero cells, Shiga toxin protein synthesis inhibition reporter; inhibition, % at 38.7 µM; actives 9.2% (n = 290,000); in the data active = inhibition mostly above about 28%, no sharp cut-off; inactive = mostly below about 43%; note: 0% is about no effect
# TbPYK inhibitor: inhibitors of Trypanosoma brucei pyruvate kinase. Q57TT1. TbPYK enzyme, Kinase-Glo Plus ATP luminescence, 45 min. Potency, µM (doses to about 76.8 µM), for inactives: top-dose activity, negative = inhibition, actives largely listed as inhibitors. actives 0.12% (n = 410,000). AID 624173; note: potency is the fitted concentration of half-maximal effect; % is set by controls: 0 for no effect and ±100 for the full control effect; nearly all actives have a fitted effect of over 50% in size
#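 In this concentration-response screen, enzyme-free wells defined baseline while DMSO plates tracked drift. Each reaction combined TbPYK, substrate, compound and 130 uM ADP for 45 min at room temperature. Kinase-Glo Plus luminescence gave the signal.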
# Giardia FBPA inh: inhibitors of Giardia lamblia fructose-1,6-bisphosphate aldolase; actives 0.71% (n = 290,000); Potency, µM (titrated, usually from 59.6 µM), without a hit: top-dose activity, negative = inhibition, actives largely listed as inhibitors; A8B2U2; purified Giardia FBPA; note: potency is the fitted concentration of half-maximal effect; % is set by controls: 0 for no effect and ±100 for the full control effect; nearly all actives have a fitted effect of over 55% in size
#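 40 nM FBPA preincubated 10 min at RT with compound (up to 57.5 uM final), then substrate plus GAPDH/TPI/NAD/arsenate coupling and diaphorase/resazurin added. Fluorescence read after 20 min at RT, 525/598 nm.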
# CHX counter: counter-screen hit for Shiga toxin inhibitors, cycloheximide. cell reporter, cycloheximide protein synthesis inhibition counterscreen. max response, %. actives 12% (n = 300,000). AID 2314; in the data active = max response mostly above about 13%, no sharp cut-off; inactive = mostly below about 14%; note: read at 38.3 µM for the half of the compounds with a filed dose; 0% is about no effect
# Sm TGR inh: blocks Schistosoma mansoni thioredoxin glutathione reductase. actives 3% (n = 360,000). purified TGR, DTNB reduction, TNB absorbance 405 nm. Potency, µM (titrated, usually from 114 µM), for inactives: top-dose activity change, negative = inhibition, usual class: inhibitors. AID 485364. Q962Y6; note: potency is the fitted concentration of half-maximal effect; % is set by controls: 0 for no effect and ±100 for the full control effect; nearly all actives have a fitted effect of over 60% in size
#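 Kinetic colorimetric format: TGR-catalysed, NADPH-driven DTNB reduction monitored via TNB absorbance. Enzyme dispensed at 20 nM; compound exposure 15 min at room temperature before reaction start.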
# * marks the source's active call; other numbers are inactive results; ? = inconclusive; nt = not tested or not shown; + = active, no number; [ ] = another dose, or the depositor's remark. The full list was thinned out, with hits kept by preference. Unless noted, calls come from the whole dose curve; as a rule, active = well fitted curve in the direction sought with a large enough effect; inconclusive = small, poorly fitted or top-dose-only effect, or another doubt; inactive = no such curve, though single readings can be large; an effect the other way counts as inactive or inconclusive.
SMILES,LmPK inhibitor,Shiga inhibitor,TbPYK inhibitor,Giardia FBPA inh,CHX counter,Sm TGR inh
CCCC(C)NC(=O)c1ccc(F)cc1 (configuration not stated),-1%,50*,-2%,4%,27*,-27%
CN(Cc1ccco1)C(=O)c1c[nH]c2ccc(S(=O)(=O)Nc3ccc4c(c3)OCCO4)cc2c1=O,6%,-19,-5%,17%,18*,0%
COc1cc(C[C@H]2C(=O)OC[C@@H]2Cc2ccc(OC)c(OC)c2)ccc1O,nt,nt,nt,11%,nt,nt
N=C1/C(=C\c2ccc(OC(=O)c3ccccc3Cl)cc2)C(=O)N=C2SC(N3CCOCC3)=NN12,-9%,58*,-11%,nt,24*,0%
COc1ccc(/C(C)=N/NC(=O)c2cc(-c3cccnc3)nc3ccccc23)cc1,4%,-12,1%,4%,-1,7%
O=C(CC(SCCO)c1ccc(F)cc1)c1ccco1 (configuration not stated),-6%,104*,-5%,2%,52*,?
Cc1cc2nc(N3CCN(C(=O)c4ccco4)CC3)sc2cc1C,nt,nt,3%,nt,nt,-1%
O=C1CN(C(=O)COC(=O)CCC(=O)c2ccc(Cl)cc2)c2ccccc2N1,nt,nt,1%,nt,nt,nt
COc1cc2c(cc1OC)C(c1cc(Br)ccc1F)N(C(=O)CCl)CC2 (configuration not stated),0%,-11,4%,-6%,3,0.79µM*
CSC[C@H]1CN(Cc2ccccc2)C(=O)[C@@H]1CC(=O)Nc1ccc(Br)cc1,nt,nt,1%,nt,nt,nt
Cc1cccc(NC(=S)NNC(=O)c2ccc3c(c2)OCO3)c1,-12%,49*,-21%,8%,116*,5%
Cc1csc(=O)n1CCC(=O)OCC(=O)NNC(=O)c1ccc(Cl)cc1,nt,nt,-13%,nt,nt,35µM*
CC(C)CC(=O)Nc1c2c(nn1-c1cccc(Cl)c1)CS(=O)(=O)C2,7%,-5,2%,5%,-3,7%
COC(=O)c1cccc(-n2c(C)cc(C=O)c2C)c1C,1%,49*,-5%,0%,19*,-2%
COc1ccc2nc(NC(=O)CS(=O)(=O)Cc3ccccc3)sc2c1,1%,-2,7%,4%,3,-5%
CC(C)(C)OC(=O)N/N=C\c1ccc(OC(=O)c2cccs2)cc1,3%,97*,-10%,0%,15,-14%
O=C1N(CCCCN2C(=O)C3(OCCO3)c3ccccc32)c2ccccc2C12OCCO2,3%,-3,-5%,-7%,-3,-2%
NC(=S)N=Nc1ccc(O)cc1,nt,nt,-14%,nt,nt,nt
CCOC(=O)CC1(NC(=O)C2CCC(=O)N(C3CC3)C2)CCCCC1 (configuration not stated),4%,14,-2%,nt,1,-11%
COc1ccc2c(c1)CCc1sc(NC(=O)c3ccco3)nc1-2,4%,129*,-7%,?,50*,-5%
CCCN1CCN(CCCNC(=O)c2ccc3nc(N4CCC(C)CC4)sc3c2)CC1,-7%,47*,-21%,3%,33*,-2%
O=C(NC(C(=O)c1ccccc1)N1CCCCC1)c1ccccc1 (configuration not stated),-6%,72*,3%,1%,33*,-18%
CSc1ccccc1NC(=O)Nc1ccc(F)c(Cl)c1,-9%,61*,-6%,-7%,34*,4%
CCCSc1nc2c(cnn2-c2ccccc2)c(=O)n1N,-13%,50*,-12%,-4%,43*,7%
Cc1cc(C(=O)N2CCC2(C)C(=O)Nc2cccc3c2CCCC3)nn1C (configuration not stated),nt,nt,0%,nt,nt,nt
SMILES,LmPK inhibitor,Shiga inhibitor,TbPYK inhibitor,Giardia FBPA inh,CHX counter,Sm TGR inh
Cc1ccc(C)c(OCCn2cc(C(=O)c3ccco3)c3ccccc32)c1,nt,nt,5%,nt,nt,3%
O=C1/C(=C/c2ccc(F)cc2)CCC1C1CCCC1 (configuration not stated),-11%,75*,-1%,2%,41*,8%
O=C(NNc1nc2c(F)cccc2s1)C1=COCCO1,1%,15,1%,3%,9,-1%
CCCOC(=O)NCCCN(C)C,nt,-6,nt,0%,-8,nt
CCCC(C)C(=O)Nc1ccc(Cl)cn1 (configuration not stated),-1%,47*,-2%,4%,8.0*,-8%
CCOC(=O)/C=C/C(=O)OCC(=O)N1CCN(C(=O)c2ccco2)CC1,-1%,27,-1%,nt,9.0*,32µM*
CCOC(=O)Cc1csc(NC(=O)Nc2ccc(OC(F)(F)F)cc2)n1,0%,45*,3%,3%,23*,10%
COc1ccc(CCC(=O)Nc2nc3ccccc3[nH]2)cc1,2%,42,1%,1%,19*,-5%
Cc1ccc(NC(=O)CN2CCN(Cc3ccccc3)CC2)cc1,-1%,-3,-11%,5%,1,9%
CCCCCCCOc1ccc(-c2ccc(C#N)cn2)cc1,1%,2,9%,1%,-3,6%
C[C@@H]1CN([C@H](C)CO)C(=O)CCCn2cc(nn2)CO[C@H]1CN(C)S(=O)(=O)c1ccc(Oc2ccccc2)cc1,nt,nt,-13%,nt,nt,nt
Clc1cccc(CNc2ccn3nc(-c4ccccc4Cl)cc3n2)c1,nt,nt,7%,nt,nt,nt
O=C(ONC1=NCCCCC1)c1ccc(Cl)cc1,3%,37,-5%,-3%,17*,-2%
COc1ccc(NC(=O)C2CCN(S(=O)(=O)c3ccc4[nH]c(=O)ccc4c3)CC2)c(OC)c1,nt,nt,-1%,nt,nt,6%
CCNc1nc(NC(C)C)nc(N(C#N)C(C)C(=O)N(C)C)n1 (configuration not stated),-4%,-1,2%,7%,0,-4%
CCOc1ccc2nc(/N=C/c3c(C)[nH]n(-c4ccccc4)c3=O)sc2c1,-20%,61*,-20%,10%,30*,-10%
Cc1ccc(-c2nnc(Nc3ccc(F)cc3)c3ccccc23)cc1S(=O)(=O)N1CCN(C)CC1,nt,nt,-1%,nt,nt,2%
CC1=NN(c2ccc(C(=O)O)c(N)c2)C(=O)C1,3%,-3,-10%,7.1µM*,10,-27%
CC1CCC(C(=O)NNC(=O)c2cc(-c3ccco3)[nH]n2)CC1 (configuration not stated),-8%,11,1%,-8%,-4,-5%
Cc1cc(NC(=O)NC(=O)c2ccc(F)cc2F)n[nH]1,-8%,43*,3%,-3%,19*,-19%
Cc1ccc(C(=O)O[C@H](C(=O)O)[C@@H](OC(=O)c2ccc(C)cc2)C(=O)O)cc1 (tested in a mixture with another compound),nt,nt,nt,13%,nt,nt
Cc1nn(-c2ccccc2)c(C)c1Cc1ccc(O)cc1,-3%,77*,5%,11%,26*,0%
CCOc1ccc(NC(=O)c2cc3c(n(-c4ccc(OC)cc4)c2=O)CC(C)(C)CC3=O)cc1,nt,nt,0%,nt,nt,8%
Cc1ccc(NC(=O)/C=C/c2ccc3c(c2)OCO3)cc1S(=O)(=O)N1CCOCC1,4%,3,5%,-3%,13*,3%
Nc1nnc(SCc2ccc(Cl)cc2)s1,8%,+,2%,-3%,14,-1%

# Screening data from PubChem BioAssay.
